Counter-ions that a name gives are not always drawn.
test system: A549-GM130-SQSTM1; assay: phenotypically active (imaging signature differs from DMSO and reproducible) at any of 0.3-9 uM (binary (1 = active, 0 = inactive)); higher = active; settings: treatment time: 24 h
Procedure, shortened: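 Each of fifteen gene-edited A549, HepG2 and WPMY1 reporter lines, marked with BFP for segmentation and GFP and RFP/FusionRed, was treated in four wells at 0.3, 1, 3 or 9 µM for 24 h prior to live imaging. Normalisation of per-well live-cell features used solvent control wells. Deviation needed ≥3 of 4 wells beyond the 95th percentile of control Euclidean distances, and reproducibility needed a median replicate Pearson correlation above the 95th percentile of non-replicates. Both were required for phenotypic activity.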

Phenotypically active, active:
Nc1nc(Cl)nc2c1ncn2[C@@H]1O[C@H](CO)[C@@H](O)[C@@H]1F [clofarabine] 1, Cc1nc(Nc2ncc(C(=O)Nc3c(C)cccc3Cl)s2)cc(N2CCN(CCO)CC2)n1 [dasatinib] 1, O=C(NCc1cccc(O)c1)Nc1nc(-c2ccncc2)cs1 [RKI 1447 dihydrochloride] 1, CC(C)n1nc(-c2cc3cc(O)ccc3[nH]2)c2c(N)ncnc21 1, COc1ccc(-c2ccc3ncc4c(c3c2)n(-c2ccc(N3CCNCC3)c(C(F)(F)F)c2)c(=O)n4C)cn1 1, CC(C)(C)c1cnc(CSc2cnc(NC(=O)C3CCNCC3)s2)o1 1, O=C(O)c1ccc(Nc2ncc3c(n2)-c2ccc(Cl)cc2C(c2c(F)cccc2F)=NC3)cc1 1, COc1ccc(S(=O)(=O)N(C(C)=O)c2ccccc2/C=C/c2cc[n+]([O-])cc2)cc1 1, CC(C)(C)Nc1nc(Nc2ccc(C(N)=O)cc2)cc(N)c1C#N 1, Nc1cccc(-c2cc3c(Oc4cccc(O)c4)ncnc3[nH]2)c1 1, c1ccc2c(c1)Cc1c(Nc3ccc4c(c3)OCCO4)n[nH]c1-2 1, Cc1c(NC(=O)OC[C@@H]2COCCN2)cn2ncnc(Nc3ccc4c(cnn4Cc4cccc(F)c4)c3)c12 1, CCC(=O)N1CCN(c2ccc(-n3c(=O)ccc4cnc5ccc(-c6cnc7ccccc7c6)cc5c43)cc2C(F)(F)F)CC1 [Torin 1] 1, COc1c(Nc2cc(C)[nH]n2)nc(Sc2ccc(S(=O)(=O)Cc3cccc([N+](=O)[O-])c3F)cc2F)nc1N1CCOCC1 [Centrinone] 1, COc1cc2c(NC3CCN(C(C)C)CC3)nc(N3CCC(F)(F)CC3)nc2cc1OCCCN1CCCC1 1, CC(=O)c1c(C)c2cnc(Nc3ccc(N4CCNCC4)cn3)nc2n(C2CCCC2)c1=O 1, CN1c2ccccc2C(=O)N2CCc3c([nH]c4ccccc34)[C@H]21 [Evodiamine] 1, CO[C@H]1C=CC=C(C)C(=O)NC2=CC(=O)C(NCCN(C)C)=C(C[C@@H](C)C[C@H](OC)[C@H](O)[C@@H](C)C=C(C)[C@@H]1OC(N)=O)C2=O [17-DMAG hydrochloride] 1, Cc1noc(C)c1-c1cc(O)cc(C(O)c2ccccc2)c1 (centres undefined) 1, O=C(Nc1ccc(-c2ccnc(Nc3ccc(N4CCOCC4)cc3)n2)cc1)[C@@H]1CCCN1 1, NC1(C(=O)N[C@@H](CCO)c2ccc(Cl)cc2)CCN(c2ncnc3[nH]ccc23)CC1 1, NC(=O)Nc1cc(-c2cccc(F)c2)sc1C(=O)N[C@H]1CCCNC1 [AZD 7762 hydrochloride] 1, COc1cc2nc(-c3cc(F)ccc3O)nc(N[C@@H]3CNC[C@H]3C(C)(C)O)c2cc1OC 1, Cc1c[nH]c2nccc(Oc3c(F)cc(Nc4cc(Cl)nc(N)n4)cc3F)c12 1, C[C@H]1[C@H]2CC[C@H]3[C@@H]4CC=C5C[C@@H](N(C)C)CC[C@]5(C)[C@H]4CC[C@]23CN1C [Conessine] 1, CON(C)C(=O)N1N=C(c2cc(F)ccc2F)S[C@@]1(CCCN)c1ccccc1 [ARRY 520 trifluoroacetate] 1, CC[C@H](CO)Nc1nc(NCc2ccc(-c3ccccn3)cc2)c2ncn(C(C)C)c2n1 1, Oc1cccc(-c2nc(N3CCOCC3)c3oc4ncccc4c3n2)c1 [PI 103 hydrochloride] 1, COc1cc(/C=C/c2ccc(OC)cc2OC)cc(OC)c1 1, COc1cc2c(cc1-c1c(C)noc1C)ncc1[nH]c(=O)n([C@H](C)c3ccccn3)c12 [I-BET 151 dihydrochloride] 1, COc1cccc(-c2cc(F)ccc2[C@H]2Cc3nc(N)nc(C)c3C(=O)N2)n1 1, COc1cc(C(=O)NC2CCN(C)CC2)c(F)cc1Nc1ncc2c(n1)N(C1CCCC1)CC(F)(F)C(=O)N2C [TAK 960 hydrochloride] 1, CC[C@]1(O)C[C@@H]2CN(CCc3c([nH]c4ccccc34)[C@@](C(=O)OC)(c3cc4c(cc3OC)N(C=O)[C@H]3[C@@](O)(C(=O)OC)[C@H](OC(C)=O)[C@]5(CC)C=CCN6CC[C@]43[C@@H]65)C2)C1 [vincristine] 1, OC[C@H]1O[C@@H](n2cnc3c(NCc4ccco4)ncnc32)[C@H](O)[C@@H]1O [Kinetin riboside] 1, N#Cc1c(C2CCNCC2)cc(-c2c(O)cccc2OCC2CC2)nc1N 1, C=CC(=O)Nc1cccc(Nc2nc(Nc3ccc(OCCOC)cc3)ncc2F)c1 1, COc1cc(N2CCC(N3CCN(C)CC3)CC2)ccc1Nc1ncnc(Nc2ccccc2S(=O)(=O)C(C)C)n1 1, Fc1ccccc1CNCc1ccc(-c2ccnc3[nH]ccc23)cc1 [OXA 06 dihydrochloride] 1, C[C@H]1COCCN1c1cc(C2(S(=O)(=O)C3CC3)CC2)nc(-c2ccc(NC(=S)NCCO)cc2)n1 1

— the supplement of paper PMC7411054
